Results from PubChem BioAssay (NCATS).
Where “and” joins values, the source holds several entries; their conditions need not be identical. Identical values can stand only once. Results filed as inconclusive are left out. Entries that show only a call come without a potency. Values without a mark were called inactive. Calls of active or inactive are those of the source. Unless noted, the call rests on the fitted dose curve; in most records, active means well fitted curve in the direction sought with a large enough effect; inconclusive means small, poorly fitted or top-dose-only effect, or another doubt; inactive means no such curve, though single readings can be large; an effect the other way counts as inactive or inconclusive.

Tests used:
[1] = target: Ubiquitin carboxyl-terminal hydrolase 1 (Homo sapiens) (UniProt O94782); test: Inhibitors of USP1/UAF1: Pilot qHTS (AID 504865); further: nearly all actives have a fitted effect of over 35% in size; further: potency means the concentration at half of the fitted maximal effect
Procedure, shortened: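 USP1/UAF1 complex (1nM) preincubated with compound 15 min at room temperature, then Ub-Rho substrate (150nM final) added. Fluorescence read kinetically at 480/540 nm, 6 reads every 60 seconds. Buffer: 50mM HEPES pH 7.8, 0.5mM EDTA, 0.1 mg/ml BSA, 1mM TCEP, 0.01% Tween-20.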

[2] = target: ATP-dependent 6-phosphofructokinase (Trypanosoma brucei brucei) (UniProt O15648); test: qHTS Assay to Find Inhibitors of T. brucei phosphofructokinase: hit validation (AID 492961);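 further: luminescence reports ADP formed as PFK phosphorylates fructose-6-phosphate with ATP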
Procedure, shortened: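 Measures ADP output of PFK (1.25 nM) at 0.1 mM ATP, 0.5 mM F6P, pH 8.0 TEA buffer with 5 mM MgCl2. No-enzyme wells define full inhibition; uninhibited enzyme wells define zero.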

[3] = S16 Schwann cell viability assay (CellTiter-Glo assay) (AID 624031);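 further: cellular ATP luminescence as a viability measure; nearly all actives have a fitted effect of over 70% in size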
Procedure, shortened: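 Untransfected S16 rat Schwann cells; compound 24 h, 37 °C/5% CO2; CellTiter-Glo ATP luminescence. % activity vs no-cell wells and DMSO controls (0%); concentration-effect curves classed by r2, response magnitude, activity.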

[4] = S16 Schwann cell PMP22 intronic element beta-lactamase assay (AID 624044; calls by dose curve; further: nearly all actives have a fitted effect of over 15% in size)
Procedure, shortened: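 Rat S16 Schwann cells with beta-Lac driven by a PMP22 intronic element, compound-treated 24 h at 37 °C. LiveBLAzer FRET B/G read: 460 nm normalized to potassium clavulanate vs DMSO; 535 nm FRET as viability; concentration-effect curves classified.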

[5] = qHTS profiling for inhibitors of Plasmodium falciparum proliferation (AID 504749); further: potency means the concentration at half of the fitted maximal effect; on all read-outs here: nearly all actives have a fitted effect of over 60% in size; details: P. falciparum in erythrocytes, SYBR Green DNA, 72 h; for activity, negative = inhibition: at 28.7 µM (top of the series)
Procedure, shortened: (§1)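 Infected RBCs, 0.3% parasitemia/2.5% Hct final; cpd 72 h, 37 C, 5% CO2; lysis buffer with saponin/triton/SYBR Green I, o/n RT dark; FI 485/535; norm. to artemisinin (0.29 uM) and DMSO.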

[6] = system: 3D7; test: as above; details: P. falciparum in erythrocytes, SYBR Green DNA, 72 h; series mostly up to 28.7 µM
Procedure, shortened: as §1

[7] = system: CP191; test: as above; details: P. falciparum in erythrocytes, SYBR Green DNA, 72 h; series mostly up to 28.7 µM
Procedure, shortened: as §1

[8] = system: CP203; test: as above; details: P. falciparum in erythrocytes, SYBR Green DNA, 72 h; series mostly up to 28.7 µM
Procedure, shortened: as §1

[9] = system: CP237; test: as above; details: P. falciparum in erythrocytes, SYBR Green DNA, 72 h; series mostly up to 28.7 µM
Procedure, shortened: as §1

[10] = system: CP250; test: as above; details: P. falciparum in erythrocytes, SYBR Green DNA, 72 h; series mostly up to 28.7 µM
Procedure, shortened: as §1

[11] = system: CP252; test: as above; details: P. falciparum in erythrocytes, SYBR Green DNA, 72 h; series mostly up to 28.7 µM
Procedure, shortened: as §1

[12] = system: DFO2036; test: as above; details: P. falciparum in erythrocytes, SYBR Green DNA, 72 h; series mostly up to 28.7 µM
Procedure, shortened: as §1

[13] = system: Dd2; test: as above; details: P. falciparum in erythrocytes, SYBR Green DNA, 72 h; series mostly up to 28.7 µM
Procedure, shortened: as §1

[14] = system: FAB9; test: as above; details: P. falciparum in erythrocytes, SYBR Green DNA, 72 h; series mostly up to 28.7 µM
Procedure, shortened: as §1

[15] = system: HB3; test: as above; details: P. falciparum in erythrocytes, SYBR Green DNA, 72 h; series mostly up to 28.7 µM
Procedure, shortened: as §1

[16] = system: PC49; test: as above; details: P. falciparum in erythrocytes, SYBR Green DNA, 72 h; series mostly up to 28.7 µM
Procedure, shortened: as §1

[17] = qHTS Assay for Identification of Small Molecule Agonists for Hypoxia Response Element Signaling Pathway (AID 914; active means well fitted activation curve with a large enough effect in the signal ratio, with a control signal flat, not every such curve was filed as active; the % refers to the signal ratio); details: ME-180 (cervical carcinoma) HRE-bla reporter, beta-lactamase ratio, CoCl2, 17 h; stronger effect = higher value
Procedure, shortened: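 HRE-bla ME-180 cells, overnight plating in Opti-MEM with 0.5% dialyzed FBS; cpd titration + EC50 CoCl2, 17 h, 37 degrees Celsius; CCF4 2.5 h RT; 460/530 nm ratio; AC50.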

[18] = target: Bile acid receptor (Homo sapiens) (UniProt Q96RI1); test: qHTS assay for small molecule antagonists of farnesoid X receptor signaling (AID 588526; calls by dose curve)
Procedure, shortened: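 Beta-lactamase reporter antagonist mode: HEK293T FXR-UAS-bla cells, titrated compound, CDCA stimulation, 16 h 37 C, CCF4 dye 2 h RT. Data normalized to CDCA 50 uM and DMSO; Hill-fit IC50.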

[19] = target: Androgen receptor (Homo sapiens) (UniProt P10275); test: qHTS assay for small molecule agonists of androgen receptor signaling (AID 588515; active means well fitted curve in the direction sought with a large enough effect in the signal ratio, with a control signal flat; the % refers to the signal ratio); details: AR-UAS-bla HEK293, beta-lactamase ratio, agonist 16 h; stronger effect = higher value
Procedure, shortened: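 EC50 and efficacy came from Hill fits of titrations (up to 92 uM) normalized to 30 nM R1881 as 100% and DMSO as 0%. Compound exposure was 16 h at 37 C on AR-UAS-bla HEK293 cells, with a 405/460/530 nm CCF4 fluorescence read.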

[20] = qHTS assay to identify small molecules that stimulate interleukin-8 (IL-8) secretion (AID 651758; active means well fitted activation curve with a large enough effect in the signal ratio; the % refers to the signal ratio)
Procedure, shortened: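 Secreted IL-8 measured by TR-FRET sandwich (cryptate and XL665 antibodies) from THP-1 cells exposed to compound overnight (16 hrs, 37 C).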

Chain of Androgen receptor (Homo sapiens) (P10275 whole entry, looked up): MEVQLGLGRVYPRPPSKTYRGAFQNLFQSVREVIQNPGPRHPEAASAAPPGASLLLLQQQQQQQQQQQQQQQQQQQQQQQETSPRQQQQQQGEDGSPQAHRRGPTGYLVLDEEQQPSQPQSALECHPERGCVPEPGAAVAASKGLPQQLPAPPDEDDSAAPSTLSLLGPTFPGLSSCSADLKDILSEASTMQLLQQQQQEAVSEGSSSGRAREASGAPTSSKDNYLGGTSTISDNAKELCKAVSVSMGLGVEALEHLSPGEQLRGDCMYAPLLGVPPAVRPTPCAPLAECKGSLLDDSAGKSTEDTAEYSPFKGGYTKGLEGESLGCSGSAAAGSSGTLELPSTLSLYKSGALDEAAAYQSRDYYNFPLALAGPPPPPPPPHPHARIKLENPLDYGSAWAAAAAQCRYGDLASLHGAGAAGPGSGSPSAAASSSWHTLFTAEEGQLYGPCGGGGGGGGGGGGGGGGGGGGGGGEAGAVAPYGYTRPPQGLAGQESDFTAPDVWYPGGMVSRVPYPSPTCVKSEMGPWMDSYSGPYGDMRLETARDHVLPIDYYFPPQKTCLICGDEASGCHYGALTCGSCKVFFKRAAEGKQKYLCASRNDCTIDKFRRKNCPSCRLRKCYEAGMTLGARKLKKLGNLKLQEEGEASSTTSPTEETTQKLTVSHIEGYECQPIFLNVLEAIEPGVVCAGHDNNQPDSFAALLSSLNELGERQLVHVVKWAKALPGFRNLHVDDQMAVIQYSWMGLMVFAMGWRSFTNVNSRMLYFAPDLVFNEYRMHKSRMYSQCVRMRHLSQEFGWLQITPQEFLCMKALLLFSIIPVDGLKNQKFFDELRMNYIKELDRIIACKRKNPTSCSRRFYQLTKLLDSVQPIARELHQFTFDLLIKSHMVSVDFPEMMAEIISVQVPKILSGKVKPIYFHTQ
Chain of ATP-dependent 6-phosphofructokinase (Trypanosoma brucei brucei) (O15648 whole entry, looked up): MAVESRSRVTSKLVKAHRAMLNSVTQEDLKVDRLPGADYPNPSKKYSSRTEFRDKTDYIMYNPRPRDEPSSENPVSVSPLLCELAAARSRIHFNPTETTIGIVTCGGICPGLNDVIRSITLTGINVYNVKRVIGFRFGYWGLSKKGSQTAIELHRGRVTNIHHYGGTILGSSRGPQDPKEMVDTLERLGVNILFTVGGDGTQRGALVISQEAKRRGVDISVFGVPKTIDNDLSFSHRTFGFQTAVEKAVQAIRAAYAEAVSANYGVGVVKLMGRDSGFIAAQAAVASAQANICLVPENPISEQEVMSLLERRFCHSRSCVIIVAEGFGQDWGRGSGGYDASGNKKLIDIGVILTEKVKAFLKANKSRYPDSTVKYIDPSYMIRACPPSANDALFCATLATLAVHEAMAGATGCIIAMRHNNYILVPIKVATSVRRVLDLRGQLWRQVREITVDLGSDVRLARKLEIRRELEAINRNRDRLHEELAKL
Chain of Bile acid receptor (Homo sapiens) (Q96RI1 whole entry, looked up): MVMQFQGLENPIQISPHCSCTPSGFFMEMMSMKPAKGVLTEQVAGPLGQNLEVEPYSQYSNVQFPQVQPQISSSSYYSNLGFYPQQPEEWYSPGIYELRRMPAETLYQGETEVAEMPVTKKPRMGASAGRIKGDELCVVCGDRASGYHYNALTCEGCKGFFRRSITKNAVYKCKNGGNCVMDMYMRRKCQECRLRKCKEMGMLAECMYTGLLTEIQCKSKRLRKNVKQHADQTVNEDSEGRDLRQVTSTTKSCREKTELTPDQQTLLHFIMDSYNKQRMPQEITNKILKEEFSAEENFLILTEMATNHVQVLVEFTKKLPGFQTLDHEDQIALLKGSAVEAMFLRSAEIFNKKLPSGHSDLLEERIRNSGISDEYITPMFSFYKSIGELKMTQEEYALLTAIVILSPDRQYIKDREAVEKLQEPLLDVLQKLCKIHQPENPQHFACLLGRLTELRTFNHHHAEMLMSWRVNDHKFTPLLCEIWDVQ
Chain of Ubiquitin carboxyl-terminal hydrolase 1 (Homo sapiens) (O94782 whole entry, looked up): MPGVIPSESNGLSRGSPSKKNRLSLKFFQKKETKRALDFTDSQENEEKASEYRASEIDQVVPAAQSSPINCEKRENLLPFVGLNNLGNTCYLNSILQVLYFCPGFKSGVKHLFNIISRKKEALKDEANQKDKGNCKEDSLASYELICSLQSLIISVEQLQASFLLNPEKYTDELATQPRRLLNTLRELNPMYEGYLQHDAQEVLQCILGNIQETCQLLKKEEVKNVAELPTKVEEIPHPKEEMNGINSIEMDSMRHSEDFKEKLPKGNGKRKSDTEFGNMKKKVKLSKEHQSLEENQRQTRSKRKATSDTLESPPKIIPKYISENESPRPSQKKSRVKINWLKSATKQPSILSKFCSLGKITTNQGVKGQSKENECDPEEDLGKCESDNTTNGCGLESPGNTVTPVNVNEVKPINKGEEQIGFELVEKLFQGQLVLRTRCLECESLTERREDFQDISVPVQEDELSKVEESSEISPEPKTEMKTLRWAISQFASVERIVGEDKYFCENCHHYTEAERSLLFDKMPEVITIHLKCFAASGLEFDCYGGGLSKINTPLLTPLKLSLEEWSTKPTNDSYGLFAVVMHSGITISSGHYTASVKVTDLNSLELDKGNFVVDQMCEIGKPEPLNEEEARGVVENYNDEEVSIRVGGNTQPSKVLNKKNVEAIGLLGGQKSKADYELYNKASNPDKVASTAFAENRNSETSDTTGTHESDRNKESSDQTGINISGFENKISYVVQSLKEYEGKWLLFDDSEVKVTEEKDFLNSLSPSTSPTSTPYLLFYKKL

## COc1ccc(C[C@@H]2NC[C@H](O)[C@@H]2OC(C)=O)cc1
[1]
  Potency: inactive

## C[C@@H](Cc1ccc(O)cc1)NC[C@@H](O)c1cc(O)cc(O)c1
[2]
  outcome: inactive
[1]
  Potency: inactive
[3]
  outcome: inactive
[4]
  outcome: inactive
[5]; parasite line A
  activity, negative = inhibition: 13.4%
[5]; parasite line B
  activity, negative = inhibition: 5.16%
[6]
  Potency: inactive
[7]
  Potency: inactive
[8]
  Potency: inactive
[9]
  Potency: inactive
[10]
  Potency: inactive
[11]
  Potency: inactive
[12]
  Potency: inactive
[13]
  Potency: inactive
[14]
  Potency: inactive
[15]
  Potency: inactive
[16]
  Potency: inactive

## CC[C@@H]1CN2CCc3cc(OC)c(OC)cc3[C@H]2C[C@@H]1C[C@@H]1NCCc2cc(O)c(OC)cc21
[1]
  Potency: inactive

## C[C@@H]1O[C@@H](O[C@H]2C[C@@H](O)[C@@]3(CO)[C@H]4[C@H](O)C[C@]5(C)[C@@H](C6=CC(=O)OC6)CC[C@]5(O)[C@H]4CC[C@@]3(O)C2)[C@@H](O)[C@H](O)[C@H]1O
[2]
  outcome: inactive
[1]
  Potency: inactive
[3]
  outcome: inactive
[4]
  outcome: inactive
[5]; parasite line A
  activity, negative = inhibition: -4.19%
[5]; parasite line B
  activity, negative = inhibition: 10.7%
[6]
  Potency: inactive
[7]
  Potency: inactive
[8]
  Potency: inactive
[9]
  Potency: inactive
[10]
  Potency: inactive
[11]
  Potency: inactive
[12]
  Potency: inactive
[13]
  Potency: inactive
[14]
  Potency: inactive
[15]
  Potency: inactive
[16]
  Potency: inactive

## C=C[C@@H]1CN2CC[C@H]1C[C@H]2[C@H](O)c1ccnc2ccccc12
[2]
  outcome: inactive
[1]
  Potency: inactive
[3]
  outcome: inactive
[4]
  outcome: inactive
[5]; parasite line A
  Potency: 89.1 nM (active)
[5]; parasite line B
  Potency: 100 nM (active)
[6]
  Potency: 158 nM (active)
[7]
  Potency: 501 nM (active)
[8]
  Potency: 675 nM (active)
[9]
  Potency: 1120 nM (active)
[10]
  Potency: 1580 nM (active)
[11]
  Potency: 1120 nM (active)
[12]
  Potency: 355 nM (active)
[13]
  Potency: 891 nM (active)
[14]
  Potency: 112 nM (active)
[15]
  Potency: 224 nM (active)
[16]
  Potency: 891 nM (active)

## O=C(O)[C@H]1C2c3ccccc3C(c3ccccc32)[C@@H]1C(=O)NCC1CC1
[17]
  activation: -0.158%

## O=C1C[C@@H]2OCC=C3CN4CC[C@]56c7ccccc7N1[C@@H]5[C@@H]2[C@H]3C[C@H]46 (tested in a mixture with another compound)
[2]
  outcome: inactive
[1]
  Potency: inactive
[3]
  outcome: inactive
[4]
  outcome: inactive
[5]; parasite line A
  activity, negative = inhibition: -29.7%
[5]; parasite line B
  activity, negative = inhibition: -15.1%
[6]
  Potency: inactive
[7]
  Potency: inactive
[9]
  Potency: 8910 nM (active)
[10]
  Potency: inactive
[11]
  Potency: inactive
[13]
  Potency: 10000 nM (active)
[14]
  Potency: inactive
[15]
  Potency: inactive
[16]
  Potency: inactive

## CC(C)CNCCc1ccccn1
[17]
  activation: 5.07%

## CC(=O)c1c(O)c(C)c(O)c(Cc2c(O)c3c(c(C(=O)/C=C\c4ccccc4)c2O)OC(C)(C)C=C3)c1O
[1]
  Potency: 79400 nM (active)

## COc1cc(C[C@H](C)N)c(OC)cc1I
[17]
  activation: 2.02% and -7.45%

## N[C@H](Cn1ccc(=O)[nH]c1=O)C(=O)O
[17]
  activation: 10.5%

## NC(=O)CN1C[C@@H](O)CC1=O
[17]
  activation: 9.85%

## CCC#N
[18]
  outcome: inactive

## O=C(O)C(Cl)Br (configuration not stated)
[18]
  outcome: inactive

## CCCBr
[18]
  outcome: inactive

## CCOC(=O)CBr
[18]
  outcome: inactive

## C=CC(=O)OC
[18]
  outcome: inactive

## CC12CC1(C)C(=O)N(c1cc(Cl)cc(Cl)c1)C2=O (configuration not stated)
[19]
  activation: -2.56% and 15.9%

## Oc1ccc(Cl)c(Cl)c1Cl
[18]
  outcome: inactive

## O=c1ccc(=O)[nH][nH]1
[19]
  activation: 2.82% and 4.44%
[18]
  outcome: inactive

## CN(C)C(=O)Cl
[20]
  Potency: inactive

## BrCC(Br)C1CCC(Br)C(Br)C1 (configuration not stated)
[19]
  activation: 1.31%

## OC[P+](CO)(CO)CO
[20]
  Potency: inactive

## O=[N+]([O-])c1ccc(O)c([N+](=O)[O-])c1
[1]
  Potency: inactive

## CC(C)C#N
[20]
  Potency: inactive

## CC(C)OS(C)(=O)=O
[20]
  Potency: inactive

## CCCCOCC1CO1 (configuration not stated)
[18]
  outcome: inactive

## C=CCOCC1CO1 (configuration not stated)
[18]
  outcome: inactive

## BrCC(Br)(Br)Br
[19]
  activation: 1.19%
